Data taken from PubChem BioAssay (EPA / NIEHS).
Activity calls are given as the source filed them. Rule for the calls: active = hit-call score of the fitted dose curve at least 0.9, where 1 is the maximum; inactive = score below 0.9.

Key:
Details in all cases: mRNA level, 48 h; actives raise or lower the signal
[1] = read-out: HGF (gene 3082); test: LTEA_HepaRG_HGF: Life Technologies and Expression Analysis (LTEA) Assay for Hepatocyte Growth Facto (HGF) using HepaRG (AID 2283505)
Summary of the method: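 HepaRG, 48 h dosing, 8-pt half-log series from 100 uM in 0.5% DMSO, duplicates. Readout: TaqMan qRT-PCR of HGF mRNA, housekeeping-normalized; bidirectional curve fit vs DMSO baseline.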

[2] = read-out: Insulin Like Growth Factor 1 (IGF1), IGF1 (gene 3479); test: LTEA_HepaRG_IGF1: Life Technologies and Expression Analysis (LTEA) Assay for Insulin Like Growth Factor 1 (IGF1) using HepaRG (AID 2283506)
Summary of the method: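 Differentiated human HepaRG cells were dosed for 48 h in serum-free induction medium with 0.5% DMSO, eight half-log concentrations up to 100 uM, in duplicate. IGF1 mRNA was quantified by qRT-PCR normalized to ACTB, GAPDH, POLR2A; bidirectional fitting versus DMSO.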

[3] = read-out: Intercellular Adhesion Molecule 1 (ICAM1), ICAM1 (gene 3383); test: LTEA_HepaRG_ICAM1: Life Technologies and Expression Analysis (LTEA) Assay for Intercellular Adhesion Molecule 1 (ICAM1) using HepaRG (AID 2283507)
Summary of the method: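 HepaRG, 48 h exposure, 8-pt half-log series from 100 uM, 0.5% DMSO vehicle, duplicates. Readout: TaqMan qRT-PCR mRNA, housekeeping-normalized (ACTB/GAPDH/POLR2A). Bidirectional curve fit vs DMSO baseline.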

[4] = read-out: Insulin-like growth factor-binding protein 1 (IGFBP1), IGFBP1 (gene 3484); test: LTEA_HepaRG_IGFBP1: Life Technologies and Expression Analysis (LTEA) Assay for Insulin-like growth factor-binding protein 1 (IGFBP1) using HepaRG (AID 2283508)
Summary of the method: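 qRT-PCR mRNA read-out (TaqMan, Fluidigm array), normalised to three housekeeping genes; HepaRG cells, 48 h exposure, 8-pt half-log series from 100 uM, 0.5% DMSO vehicle; bidirectional curve fit vs DMSO baseline.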

[5] = read-out: Interleukin 6 (IL6), IL6 (gene 3569); test: LTEA_HepaRG_IL6: Life Technologies and Expression Analysis (LTEA) Assay for Interleukin 6 (IL6) using HepaRG (AID 2283509)
Summary of the method: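 Differentiated human HepaRG cells, plated 48 h then switched to serum-free induction medium, were exposed in duplicate for 48 h to eight half-log concentrations up to 100 uM in 0.5% DMSO. IL6 mRNA measured by qRT-PCR, normalized to ACTB/GAPDH/POLR2A.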

[6] = read-out: Interleukin 6 Receptor (IL6R), IL6R (gene 3570); test: LTEA_HepaRG_IL6R: Life Technologies and Expression Analysis (LTEA) Assay for Interleukin 6 Receptor (IL6R) using HepaRG (AID 2283510)
Summary of the method: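 Differentiated human HepaRG cells, plated 48 h then switched to serum-free induction medium, were dosed in duplicate for 48 h at eight half-log concentrations up to 100 uM in 0.5% DMSO. IL6R mRNA quantified by qRT-PCR, normalized to ACTB/GAPDH/POLR2A; bidirectional fit versus DMSO.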

[7] = read-out: Potassium channel subfamily K member 1 (KCNK1), KCNK1 (gene 3775); test: LTEA_HepaRG_KCNK1: Life Technologies and Expression Analysis (LTEA) Assay for Potassium channel subfamily K member 1 (KCNK1) using HepaRG (AID 2283511)
Summary of the method: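 Differentiated human HepaRG cells in serum-free induction medium were exposed in duplicate for 48 h to 8 half-log concentrations up to 100 uM in 0.5% DMSO. KCNK1 mRNA was measured by TaqMan qRT-PCR, normalized to ACTB, GAPDH and POLR2A, and fitted bidirectionally versus DMSO.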

[8] = read-out: Keratin 19 (KRT19), KRT19 (gene 3880); test: LTEA_HepaRG_KRT19: Life Technologies and Expression Analysis (LTEA) Assay for Keratin 19 (KRT19) using HepaRG (AID 2283512)
Summary of the method: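 HepaRG, 48 h chemical exposure, 8-pt half-log CRC from 100 uM, 0.5% DMSO vehicle, duplicates. Readout: TaqMan qRT-PCR of KRT19 mRNA, housekeeping-normalized (ACTB/GAPDH/POLR2A). Bidirectional fit vs DMSO baseline.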

[9] = read-out: JUN Transcription Factor, JUN (gene 3725); test: LTEA_HepaRG_JUN: Life Technologies and Expression Analysis (LTEA) Assay for JUN Transcription Factor using HepaRG (AID 2283513)
Summary of the method: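 Differentiated HepaRG cells were exposed to chemicals for 48 h in serum-free induction medium, 8 concentrations from 100 uM in half-log steps, 0.5% DMSO vehicle, in duplicate. JUN mRNA was quantified by TaqMan qRT-PCR, normalized to ACTB, GAPDH, POLR2A.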

[10] = read-out: Lipase C (LIPC), LIPC (gene 3990); test: LTEA_HepaRG_LIPC: Life Technologies and Expression Analysis (LTEA) Assay for Lipase C (LIPC) using HepaRG (AID 2283514)
Summary of the method: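 Differentiated human HepaRG cells in serum-free induction medium were exposed in duplicate for 48 h to eight concentrations (top 100 uM, half-log steps, 0.5% DMSO). LIPC mRNA was quantified by TaqMan qRT-PCR, normalized to ACTB, GAPDH and POLR2A, with bidirectional fitting versus DMSO.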

[11] = read-out: MicroRNA 122 (MIR122), gene 406906; test: LTEA_HepaRG_MIR122: Life Technologies and Expression Analysis (LTEA) Assay for MicroRNA 122 (MIR122) using HepaRG (AID 2283516); note: the transcript read is the microRNA miR-122
Summary of the method: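 Differentiated human HepaRG cells were exposed 48 h in serum-free induction medium to eight half-log concentrations (top 100 uM, 0.5% DMSO). Transcript level was measured by TaqMan qRT-PCR, normalized to ACTB, GAPDH and POLR2A, and fitted bidirectionally versus DMSO.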

[12] = read-out: matrix metalloproteinase-10 (MMP10), MMP10 (gene 4319); test: LTEA_HepaRG_MMP10: Life Technologies and Expression Analysis (LTEA) Assay for matrix metalloproteinase-10 (MMP10) using HepaRG (AID 2283517)
Summary of the method: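 HepaRG, collagen I, ~100,000 cells/well; serum-free induction medium; 48 h exposure, duplicate, 8-pt half-log to 100 uM, 0.5% DMSO. Readout: TaqMan qRT-PCR, normalized to ACTB/GAPDH/POLR2A; bidirectional fit vs DMSO.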

[13] = read-out: MYC, MYC (gene 4609); test: LTEA_HepaRG_MYC: Life Technologies and Expression Analysis (LTEA) Assay for MYC using HepaRG (AID 2283518)
Summary of the method: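 qRT-PCR read-out of MYC transcript (Fluidigm TaqMan, housekeeping-normalized) after 48 h chemical exposure of HepaRG cells; eight concentrations, top 100 uM, half-log steps. Bidirectional curve fitting against 0.5% DMSO vehicle baseline.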

[14] = read-out: matrix metalloproteinase-3 (MMP3), MMP3 (gene 4314); test: LTEA_HepaRG_MMP3: Life Technologies and Expression Analysis (LTEA) Assay for matrix metalloproteinase-3 (MMP3) using HepaRG (AID 2283519)
Summary of the method: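 Differentiated human HepaRG cells, plated 48 h on collagen I, were exposed in duplicate for 48 h in serum-free induction medium to eight half-log concentrations up to 100 uM in 0.5% DMSO. MMP3 mRNA was quantified by TaqMan qRT-PCR, normalised to ACTB, GAPDH and POLR2A.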

[15] = read-out: Paternally Expressed 10 (PEG10), PEG10 (gene 23089); test: LTEA_HepaRG_PEG10: Life Technologies and Expression Analysis (LTEA) Assay for Paternally Expressed 10 (PEG10) using HepaRG (AID 2283520)
Summary of the method: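 Differentiated HepaRG cells, plated 48 h then switched to serum-free induction medium, were exposed in duplicate for 48 h to eight half-log concentrations topping at 100 uM in 0.5% DMSO. PEG10 mRNA was quantified by TaqMan qRT-PCR, normalised to ACTB, GAPDH and POLR2A.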

[16] = read-out: Protein phosphatase 2A (PPP2R4), PTPA (gene 5524); test: LTEA_HepaRG_PPP2R4: Life Technologies and Expression Analysis (LTEA) Assay for Protein phosphatase 2A (PPP2R4) using HepaRG (AID 2283522)
Summary of the method: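 Differentiated HepaRG cells in serum-free induction medium were exposed in duplicate for 48 h to eight concentrations, top 100 uM with half-log dilutions, in 0.5% DMSO. PPP2R4 mRNA was quantified by TaqMan qRT-PCR, normalized to ACTB, GAPDH and POLR2A.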

[17] = read-out: Phosphatase and tensin (PTEN), PTEN (gene 5728); test: LTEA_HepaRG_PTEN: Life Technologies and Expression Analysis (LTEA) Assay for Phosphatase and tensin (PTEN) using HepaRG (AID 2283523)
Summary of the method: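 Differentiated human HepaRG cells, plated 48 h then switched to serum-free induction medium, were exposed in duplicate for 48 h to eight half-log concentrations up to 100 uM in 0.5% DMSO. PTEN mRNA measured by TaqMan qRT-PCR, normalized to ACTB/GAPDH/POLR2A, bidirectional fit versus DMSO.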

[18] = read-out: solute carrier (SLC22A1), SLC22A1 (gene 6580); test: LTEA_HepaRG_SLC22A1: Life Technologies and Expression Analysis (LTEA) Assay for solute carrier (SLC22A1) using HepaRG (AID 2283524)
Summary of the method: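 Human HepaRG cells were plated 48 h, switched to serum-free induction medium, then exposed in duplicate for 48 h to 8-point half-log series from 100 uM in 0.5% DMSO. SLC22A1 mRNA measured by qRT-PCR, normalized to ACTB/GAPDH/POLR2A, fitted bidirectionally versus DMSO.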

[19] = read-out: Nuclear factor NF-kappa-B p105 subunit (Homo sapiens) (UniProt P19838); test: LTEA_HepaRG_NFKB1: Life Technologies and Expression Analysis (LTEA) Assay for Nuclear Factor Kappa B Subunit 1 (NFKB1) using HepaRG (AID 2283521);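 note: TaqMan qRT-PCR transcript normalised to ACTB GAPDH and POLR2A housekeeping genes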
Summary of the method: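 Differentiated human HepaRG cells were exposed for 48 h in serum-free induction medium to eight concentrations (top 100 uM, half-log steps, 0.5% DMSO), in duplicate. NFKB1 mRNA was measured by TaqMan qRT-PCR, normalized to ACTB/GAPDH/POLR2A, and fitted bidirectionally against DMSO.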

[20] = read-out: Lipoprotein lipase (LPL), LPL (gene 4023); test: LTEA_HepaRG_LPL: Life Technologies and Expression Analysis (LTEA) Assay for Lipoprotein lipase (LPL) using HepaRG (AID 2283515)
Summary of the method: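 Differentiated human HepaRG cells in serum-free induction medium were exposed in duplicate for 48 h to eight half-log concentrations (top 100 uM) in 0.5% DMSO. LPL mRNA was quantified by TaqMan qRT-PCR, normalized to ACTB, GAPDH and POLR2A.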

Measured: AC50

Chain of Nuclear factor NF-kappa-B p105 subunit (Homo sapiens) (P19838 whole entry, looked up): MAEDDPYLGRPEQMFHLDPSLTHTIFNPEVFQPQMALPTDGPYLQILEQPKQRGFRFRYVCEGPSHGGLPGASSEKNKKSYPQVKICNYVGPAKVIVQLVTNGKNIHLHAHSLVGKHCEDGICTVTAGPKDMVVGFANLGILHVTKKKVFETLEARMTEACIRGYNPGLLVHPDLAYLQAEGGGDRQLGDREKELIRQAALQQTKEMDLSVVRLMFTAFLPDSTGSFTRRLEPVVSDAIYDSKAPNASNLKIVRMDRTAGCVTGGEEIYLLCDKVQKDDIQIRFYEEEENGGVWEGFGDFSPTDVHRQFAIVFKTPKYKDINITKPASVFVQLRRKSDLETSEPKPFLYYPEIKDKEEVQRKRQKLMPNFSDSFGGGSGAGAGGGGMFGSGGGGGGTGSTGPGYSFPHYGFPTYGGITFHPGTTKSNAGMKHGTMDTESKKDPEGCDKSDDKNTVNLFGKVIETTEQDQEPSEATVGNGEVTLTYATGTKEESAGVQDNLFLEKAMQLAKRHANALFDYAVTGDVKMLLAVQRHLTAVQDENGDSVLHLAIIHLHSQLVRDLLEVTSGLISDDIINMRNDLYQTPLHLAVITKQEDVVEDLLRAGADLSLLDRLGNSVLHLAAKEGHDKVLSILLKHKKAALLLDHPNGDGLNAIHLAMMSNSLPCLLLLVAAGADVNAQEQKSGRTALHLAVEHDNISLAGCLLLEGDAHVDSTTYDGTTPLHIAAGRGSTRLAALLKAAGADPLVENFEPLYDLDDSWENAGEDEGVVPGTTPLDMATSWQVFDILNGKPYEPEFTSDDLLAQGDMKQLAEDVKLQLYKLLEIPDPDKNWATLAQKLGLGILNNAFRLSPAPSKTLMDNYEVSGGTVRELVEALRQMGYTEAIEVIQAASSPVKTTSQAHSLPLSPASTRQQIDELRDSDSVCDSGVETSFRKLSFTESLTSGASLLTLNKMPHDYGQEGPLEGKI

CCCCCCc1ccc(O)cc1O
inactive: [1] | [2] | [3] | [4] | [5] | [6] | [7] | [8] | [9] | [10] | [11] | [12] | [13] | [14] | [15] | [16] | [17] | [18]

CCn1nc(Cc2ccccc2)cc1C1CCN(C[C@H]2C[C@H](N(C)[C@@H](C(=O)O)C(C)C)C[C@@H]2c2cccc(F)c2)CC1
inactive: [1] | [5] | [7] | [9] | [10] | [11] | [12] | [13] | [14] | [15] | [19] | [16] | [17]
active: [2] 37.7 µM | [3] 50 µM | [4] 73.6 µM | [8] 34.9 µM | [18] 12.4 µM

O=C(NS(=O)(=O)/C=C/c1ccccc1)c1ccc(F)cc1Cl
active: [2] 8.33 µM | [15] 21.3 µM
inactive: [1] | [3] | [4] | [5] | [6] | [7] | [8] | [9] | [10] | [20] | [11] | [12] | [13] | [19] | [16] | [17] | [18]

CCCCC(CC)COC(=O)c1ccc(C(=O)OCC(CC)CCCC)cc1 (configuration not stated)
inactive: [1] | [2] | [3] | [4] | [5] | [7] | [8] | [9] | [10] | [20] | [11] | [12] | [13] | [14] | [15] | [16] | [17] | [18]

On1ccccc1=S
inactive: [1] | [2] | [3] | [4] | [6] | [7] | [8] | [9] | [10] | [20] | [11] | [12] | [13] | [14] | [15] | [19] | [16] | [17] | [18]

O=C1CCCCCN1
inactive: [1] | [2] | [3] | [4] | [7] | [8] | [9] | [10] | [20] | [11] | [12] | [13] | [15] | [19] | [16] | [17] | [18]

C=CC(=C)CCC=C(C)C
inactive: [1] | [2] | [3] | [4] | [6] | [7] | [8] | [9] | [10] | [20] | [11] | [12] | [13] | [15] | [19] | [16] | [17] | [18]
